HT1080 IDH1KD tx: toxicity to HT-1080 IDH1 knockdown cells (counter line). HT-1080 IDH1 knockdown viability, ATP luminescence, 48 h. Potency, µM (top dose mostly 46.1 µM), for the others: at the top dose activity, negative = toxicity, most hits filed as cytotoxic. 360,000 tested, 2% active;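 further: potency means the concentration at half of the fitted maximal effect; 0% = DMSO wells and -100% = cell-free medium wells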
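Cytotoxicity counter-line: IDH1KD HT-1080, 48 h, CellTiter-Glo. Curves classed by r2, magnitude and activity.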
DT40 TDP1 CPT: growth inhibition of DT40 Tdp1-/-;hTDP1 cells with camptothecin (screen for TDP1 inhibitors). Potency, µM (doses to about 46.2 µM), for the others: at the highest dose activity change, negative = growth inhibition, usual class: inhibitors. 420,000 tested, 12% active. AID 686979. chicken DT40 Tdp1-/-;hTDP1 cells + 20 nM CPT, ATP luminescence, 48 h; further: potency means the concentration at half of the fitted maximal effect; nearly all actives have a fitted effect of over 55% in size
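Cell growth measured by CellTiter-Glo luminescence after a minimum 48 h, 37 C compound exposure with 20 nM CPT in Tdp1-knockout DT40 cells stably expressing hTDP1, seeded 400/well; qHTS titration format.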
HT1080NT lethal: kills 2HG-producing HT-1080-NT fibrosarcoma cells | HT-1080-NT fibrosarcoma viability, CellTiter-Glo ATP luminescence, 48 h | Potency, µM (titrated, usually from 46.1 µM), for the others: at the highest dose activity, negative = less viability, actives largely listed as cytotoxic | 360,000 tested, 1.6% active;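 further: NT is the 2HG producing partner of a matched IDH1 knockdown line; potency means the concentration at half of the fitted maximal effect; 0% = DMSO-treated cells and -100% = media-only wells without cells; nearly all actives have a fitted effect of over 55% in size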
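HT-1080-NT fibrosarcoma cells (2HG-overproducing), 750 cells/well in RPMI with 5% FBS, dosed after 2 h and incubated 48 h at 37C. CellTiter-Glo luminescence normalized to DMSO and no-cell wells; concentration-response curves fitted and classed.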
IL-1B inflam inh: blocks inflammasome-driven IL-1 beta release; THP-1 LPS/ATP IL-1B secretion, AlphaLISA, 16 h; active compounds read low; activity change, % at 57.5 µM; 360,000 tested, 4.7% active; AID 743279; in the data active means activity change below about -50%; inconclusive means mostly about -30% to -49%
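THP-1 cells pretreated 1 hr with compounds (up to 57.5 uM final), then stimulated with LPS (250 ng/mL final) plus ATP (1.25 mM final); secreted IL-1B measured by AlphaLISA after 16 hr, decreased signal indicating inhibition.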
12-LOX inh: ALOX12 (human) lipoxygenase inhibition; P18054; purified 12hLO, xylenol orange hydroperoxide absorbance; Potency, µM (top dose mostly 108 µM), for the others: at the highest dose activity change, negative = inhibition, hits mostly inhibitors; 580,000 tested, 1.1% active; further: potency means the concentration at half of the fitted maximal effect
Target sequence (P18054 whole entry, looked up): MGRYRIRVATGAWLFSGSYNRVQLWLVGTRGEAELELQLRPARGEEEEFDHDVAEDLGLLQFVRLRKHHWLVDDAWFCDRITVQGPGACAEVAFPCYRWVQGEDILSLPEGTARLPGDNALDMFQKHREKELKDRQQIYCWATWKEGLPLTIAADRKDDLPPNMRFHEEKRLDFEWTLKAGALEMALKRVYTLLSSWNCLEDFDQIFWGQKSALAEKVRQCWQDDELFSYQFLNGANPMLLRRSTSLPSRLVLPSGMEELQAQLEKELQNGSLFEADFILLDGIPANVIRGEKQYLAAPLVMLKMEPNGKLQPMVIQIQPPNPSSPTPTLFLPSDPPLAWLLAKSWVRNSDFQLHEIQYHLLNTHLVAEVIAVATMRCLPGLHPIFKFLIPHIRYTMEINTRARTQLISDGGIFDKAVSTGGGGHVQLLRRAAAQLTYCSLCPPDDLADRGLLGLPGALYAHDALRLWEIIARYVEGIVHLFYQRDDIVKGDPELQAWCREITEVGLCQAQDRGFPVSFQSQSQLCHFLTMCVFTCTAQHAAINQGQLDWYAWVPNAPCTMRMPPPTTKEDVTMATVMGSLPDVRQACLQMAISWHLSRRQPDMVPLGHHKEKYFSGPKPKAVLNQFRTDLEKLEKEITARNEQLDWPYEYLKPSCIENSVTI
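Hydroperoxide product was detected by ferrous iron/xylenol orange as the 573 to 405 nm absorbance ratio. Arachidonic acid at 40 uM (final) was turned over for 30 min at room temperature by 150 nM human 12hLO, pH 7.0 Hepes buffer, after 15 min compound preincubation.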
DT40 TDP1 no CPT: qHTS for Inhibitors of human tyrosyl-DNA phosphodiesterase 1 (TDP1): qHTS in cells in absence of CPT | Potency, µM (series often up to 46.2 µM), without a hit: top-dose activity change, negative = growth inhibition, usual class: inhibitors | 420,000 tested, 15% active | AID 686978, 2013 | DT40 Tdp1-/- hTDP1 cells, no CPT, ATP luminescence, 48 h; further: potency means the concentration at half of the fitted maximal effect; nearly all actives have a fitted effect of over 55% in size
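Cells were dispensed at 400 per well, compounds added by pin tool, plates incubated ≥48 hr at 37 °C, then CellTiter-Glo added for 30 min at room temperature before luminescence reading. Line: DT40 Tdp1-/- complemented with hTDP1; camptothecin omitted.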
Starred values were filed as active, the others as inactive; ! = not active in a repeat; [ ] = another dose, or the depositor's remark. This is one part of a sample in which hits are shown more often than they occur. Unless noted, the call rests on the fitted dose curve; in most records, active means well fitted curve in the direction sought with a large enough effect; inconclusive means small, poorly fitted or top-dose-only effect, or another doubt; inactive means no such curve, though single readings can be large; an effect the other way counts as inactive or inconclusive. Unless noted, on the % scale 0 is the no-effect control and ±100 the full control effect.

CC1(C)C2CCC(CN=C(N)CSS(=O)(=O)O)C1C2 (configuration not stated) was read as HT1080 IDH1KD tx -21%, DT40 TDP1 CPT inconclusive, HT1080NT lethal -7%, IL-1B inflam inh -58*, 12-LOX inh -22% and DT40 TDP1 no CPT inconclusive.
O=C(Nc1cc(C(F)(F)F)ccc1N1CCOCC1)C1Cc2ccccc2CN1C(=O)c1ccco1 (configuration not stated) was read as HT1080 IDH1KD tx -9%, DT40 TDP1 CPT 16µM*, HT1080NT lethal -8%, IL-1B inflam inh 27, 12-LOX inh inconclusive and DT40 TDP1 no CPT inconclusive.
`Cc1ccc(C2Cn3nnc(C(=O)N4CCN(C(=O)c5ccoc5)CC4)c3CO2)cc1` (configuration not stated) gave 12-LOX inh 31%.
For Cc1ccc(CSCc2nc3ccccc3[nH]2)cc1 the results were HT1080 IDH1KD tx inconclusive, DT40 TDP1 CPT 29µM*, HT1080NT lethal -1%, IL-1B inflam inh -98*, 12-LOX inh 4% and DT40 TDP1 no CPT 21µM*.
`CC(C)C(=O)Nc1ccc(N2CCN(C(=O)c3cccs3)CC2)cc1` gave HT1080 IDH1KD tx 22%, DT40 TDP1 CPT -14%, HT1080NT lethal 13%, IL-1B inflam inh 10, 12-LOX inh -22% and DT40 TDP1 no CPT inconclusive.
For CC(=O)C1(O)CCC2C3CC(C)C4=CC(=O)C=CC4(C)C3(F)C(O)CC21C (configuration not stated) the results were HT1080 IDH1KD tx inconclusive, DT40 TDP1 CPT inconclusive, HT1080NT lethal inconclusive, IL-1B inflam inh -54*, 12-LOX inh 2% and DT40 TDP1 no CPT -28%.
Screening CC(C)CCn1c(CN2CCN(Cc3ccccc3)CC2)nc2c1c(=O)n(C)c(=O)n2C returned HT1080 IDH1KD tx -1%, DT40 TDP1 CPT inconclusive, HT1080NT lethal -1%, IL-1B inflam inh 0, 12-LOX inh -20% and DT40 TDP1 no CPT 16µM*.
For CCOC(=O)c1oc2cc(O)c(CC)cc2c(=O)c1-c1ccc2c(c1)OCCO2 the results were HT1080 IDH1KD tx 3%, DT40 TDP1 CPT -12%, HT1080NT lethal -18%, IL-1B inflam inh -14, 12-LOX inh inconclusive and DT40 TDP1 no CPT -23%.
CNc1c(Br)cc(C(O)C2=CCc3ccccc32)cc1Br (configuration not stated) was read as DT40 TDP1 CPT 8.9µM* and DT40 TDP1 no CPT 4.5µM*.
O=C(CN1c2ccccc2Sc2ccccc21)N/N=C/c1ccc(Cl)cc1 was read as HT1080 IDH1KD tx -11%, DT40 TDP1 CPT inconclusive, HT1080NT lethal -13%, IL-1B inflam inh -15, 12-LOX inh 167% and DT40 TDP1 no CPT inconclusive.
Screening O=C(Nc1ccc(F)cc1)c1ccc2c(c1)OCCN(c1ccccc1)C2 returned 12-LOX inh -6%[176 µM].
Screening CC(=O)Nc1ccc(CN2C[C@H](O)C[C@H]2c2nc(-c3cccc([N+](=O)[O-])c3)no2)cc1 returned 12-LOX inh 7%[176 µM].
`O=C(/C=C/c1ccc(Cl)cc1)c1ccc(OC(F)F)cc1OC(F)F` gave 12-LOX inh -11%.
`Nc1cc(-c2ccncc2)c[nH]c1=O` gave HT1080 IDH1KD tx 4%, DT40 TDP1 CPT inconclusive, HT1080NT lethal 27%, IL-1B inflam inh 19, 12-LOX inh -4% and DT40 TDP1 no CPT 16µM*!.
Cc1cccc(C)c1NC(=O)C1(C)CN(S(C)(=O)=O)CC(=O)N1CC(F)(F)F (configuration not stated) was read as HT1080 IDH1KD tx 7%, DT40 TDP1 CPT 7%, HT1080NT lethal 4%, IL-1B inflam inh 24, 12-LOX inh -2% and DT40 TDP1 no CPT 6%.
Cn1c(-c2ccc(F)cc2)cnc1NCc1cccc(F)c1 was read as HT1080 IDH1KD tx inconclusive, DT40 TDP1 CPT inconclusive, HT1080NT lethal 6%, IL-1B inflam inh -12, 12-LOX inh inconclusive and DT40 TDP1 no CPT 18µM*.
For CC(C)c1nc(N2CCOCC2)ncc1C(=O)O the results were 12-LOX inh 17%.
For CC(=O)N1CCN(C(=S)c2ccc(N(C)C)cc2)CC1 the results were HT1080 IDH1KD tx 7%[9.24 µM], DT40 TDP1 CPT -14%, HT1080NT lethal 6%, IL-1B inflam inh -9, 12-LOX inh inconclusive and DT40 TDP1 no CPT -1%.
Screening CCOC(=O)/C=c1/s/c(=C\c2c(OC)ccc3ccccc23)c(=O)n1CC(=O)NCC1CCCO1 (configuration not stated) returned HT1080 IDH1KD tx inconclusive, DT40 TDP1 CPT 23µM*, HT1080NT lethal 16µM*, IL-1B inflam inh 6, 12-LOX inh inconclusive and DT40 TDP1 no CPT 26µM*.
For COc1ccc(C(=O)COC(=O)CCC(=O)c2ccc(Cl)cc2)cc1Br the results were 12-LOX inh 10%.
Screening Cc1ccc2nc(SCC(=O)Nc3cc(C(F)(F)F)ccc3N3CCOCC3)[nH]c2c1 returned HT1080 IDH1KD tx 1µM*, DT40 TDP1 CPT 0.82µM*, HT1080NT lethal inconclusive, IL-1B inflam inh 29, 12-LOX inh -5% and DT40 TDP1 no CPT 0.82µM*.
`O=C(NNc1ncccc1-n1cccc1)c1ccc(Cl)cc1` gave HT1080 IDH1KD tx 0%, DT40 TDP1 CPT inconclusive, HT1080NT lethal -5%, IL-1B inflam inh -20, 12-LOX inh 2% and DT40 TDP1 no CPT 7.3µM*.
COc1cc(OCC(=O)NC(C)C)cc2c1C(=O)O[C@@H](C)CCCC(=O)CCCCC2 was read as HT1080 IDH1KD tx inconclusive, DT40 TDP1 CPT inconclusive, HT1080NT lethal -6%, IL-1B inflam inh -11, 12-LOX inh 0% and DT40 TDP1 no CPT 21µM*.
For Nc1cccn2c(-c3ccc(Cl)cc3)cnc12 the results were HT1080 IDH1KD tx 0%, DT40 TDP1 CPT inconclusive, HT1080NT lethal -4%, IL-1B inflam inh -11, 12-LOX inh inconclusive and DT40 TDP1 no CPT 18µM*.
For COc1ccc(N2CC(C(=O)N3CCC(C(=O)N4CCN(Cc5ccccc5)CC4)C3)NC2=O)cc1 (configuration not stated) the results were 12-LOX inh 46%.
For O=C(c1cnccn1)N1CC(=O)N2[C@H](C1)[C@@H](c1ccc(Br)cc1)[C@@H]2CO the results were 12-LOX inh 5.6µM*.
